Common to all, as to set-up: scale not given: direction of the effect not stated beside the values
The target of test [1] is Protein translocase subunit SecA (Escherichia coli (strain K12)) (UniProt P10408). Description: Assay to Identify E. coli SecA ATPase Inhibitors. The test is classed as functional. To be noted: 30 µM.
The target in test [2] is T1, Ubiquitin-activating enzyme e1, putative (Leishmania donovani (strain BPK282A1)) (UniProt E9BSI1).
T1 sequence (whole entry): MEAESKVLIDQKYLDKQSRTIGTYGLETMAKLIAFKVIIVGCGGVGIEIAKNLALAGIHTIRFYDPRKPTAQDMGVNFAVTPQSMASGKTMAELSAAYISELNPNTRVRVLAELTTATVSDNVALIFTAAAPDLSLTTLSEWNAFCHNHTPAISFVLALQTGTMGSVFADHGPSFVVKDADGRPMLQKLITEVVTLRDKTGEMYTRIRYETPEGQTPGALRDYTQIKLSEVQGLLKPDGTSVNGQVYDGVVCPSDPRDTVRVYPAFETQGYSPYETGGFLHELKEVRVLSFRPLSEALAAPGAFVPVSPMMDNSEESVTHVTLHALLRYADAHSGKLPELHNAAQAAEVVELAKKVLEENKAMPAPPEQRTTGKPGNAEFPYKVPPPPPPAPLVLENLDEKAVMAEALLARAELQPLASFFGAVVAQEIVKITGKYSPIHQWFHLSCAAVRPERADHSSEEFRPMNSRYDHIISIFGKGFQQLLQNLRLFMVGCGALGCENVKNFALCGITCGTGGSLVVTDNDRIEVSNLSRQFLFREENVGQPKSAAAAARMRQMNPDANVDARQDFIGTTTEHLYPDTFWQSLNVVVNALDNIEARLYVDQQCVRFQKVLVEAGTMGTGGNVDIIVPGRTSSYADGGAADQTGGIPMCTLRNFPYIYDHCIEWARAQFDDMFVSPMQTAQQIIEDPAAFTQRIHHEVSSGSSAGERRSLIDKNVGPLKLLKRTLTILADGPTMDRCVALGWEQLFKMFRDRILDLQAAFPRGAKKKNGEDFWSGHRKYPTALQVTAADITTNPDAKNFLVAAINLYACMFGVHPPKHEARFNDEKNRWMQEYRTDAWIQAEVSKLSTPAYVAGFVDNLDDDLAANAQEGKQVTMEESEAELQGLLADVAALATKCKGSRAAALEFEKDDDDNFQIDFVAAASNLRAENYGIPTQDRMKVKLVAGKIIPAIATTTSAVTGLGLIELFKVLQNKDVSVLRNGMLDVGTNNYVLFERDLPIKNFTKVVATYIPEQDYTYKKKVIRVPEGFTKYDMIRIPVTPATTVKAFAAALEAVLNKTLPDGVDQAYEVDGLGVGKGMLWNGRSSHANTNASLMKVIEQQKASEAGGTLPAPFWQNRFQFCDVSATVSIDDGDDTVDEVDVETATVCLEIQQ
Description: Leishmania donovani Ubiquitin Activating Enzyme (LdE1). The test is classed as functional. To be noted: 30 µM.

Test [3] addresses AMP-activated protein kinase, AMPK (Homo sapiens) (UniProt P54646+O43741+P54619+Q9UGJ0+Q9Y478+Q13131+Q9UGI9). Description: AMP-dependent Kinase enzyme assay. An in vitro enzyme assay that detects ADP turnover that is directly proportional to AMPK activity. This uses naive AMPK that is activated during the assay with MK-8722. The test is classed as functional. To be noted: 30 µM.

Test [4] concerns the target Sialic acid-binding Ig-like lectin 9 (Homo sapiens) (UniProt Q9Y336). Nature of the test: Hs-Siglec9 ALPHAscreen SOP 20170721. To be noted: 10 µM.
Another test has as its system Trypanosoma cruzi. Nature of the test: Trypanosoma cruzi phosphomannomutase and mannose-1-phosphate guanylyltransferase assay. The test is classed as functional. To be noted: 10 µM.
The target of test [5] is T2, Arginase-2, mitochondrial (Homo sapiens) (UniProt P78540).
T2 sequence (whole entry): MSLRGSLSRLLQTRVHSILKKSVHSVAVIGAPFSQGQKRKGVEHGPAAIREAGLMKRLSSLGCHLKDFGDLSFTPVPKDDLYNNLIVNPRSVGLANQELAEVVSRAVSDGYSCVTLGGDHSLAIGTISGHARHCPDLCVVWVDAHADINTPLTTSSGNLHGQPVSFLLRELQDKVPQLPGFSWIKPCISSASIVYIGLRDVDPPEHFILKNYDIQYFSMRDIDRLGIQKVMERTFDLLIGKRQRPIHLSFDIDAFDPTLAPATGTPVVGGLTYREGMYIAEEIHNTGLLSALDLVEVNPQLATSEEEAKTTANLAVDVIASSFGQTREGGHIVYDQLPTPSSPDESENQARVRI
Description: in vitro enzyme assay to detect the production of urea directly proportional to the activity of Arginase II. Further: in the data most compounds retested in dose-response had high values. Format: functional. To be noted: 33.3 µM.

Test [6] has as its target T3, Proteasome subunit beta (Trypanosoma cruzi) (UniProt O96673).
T3 sequence (whole entry): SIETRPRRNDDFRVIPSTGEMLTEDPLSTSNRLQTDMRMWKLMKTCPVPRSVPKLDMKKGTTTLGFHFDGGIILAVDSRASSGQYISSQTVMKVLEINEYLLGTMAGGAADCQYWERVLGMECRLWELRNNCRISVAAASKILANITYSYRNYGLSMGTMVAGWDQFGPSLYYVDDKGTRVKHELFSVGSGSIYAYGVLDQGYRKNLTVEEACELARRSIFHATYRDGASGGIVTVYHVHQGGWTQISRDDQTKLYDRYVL
Nature of the test: Trypanosoma cruzi proteasome chymotrypsin-like activity (TcProtChymo) assay. Further: in the data most compounds retested in dose-response had high values. The test is classed as functional. To be noted: 9.37 µM.

The next test is filed under the species Homo sapiens. Nature of the test: To identify inhibition of the IFN signalling (Jak-Stat) pathway via expression of an eGFP reporter gene under the control of an IFN-stimulated response element (ISRE) containing MxA promoter. To be noted: 30 µM. The test is classed as functional. (A reporter such as luciferase makes a cellular process visible.)
For test [7], the target named is T4, Tyrosyl-tRNA synthetase, putative (Trypanosoma cruzi (strain CL Brener)) (UniProt Q4DSP6).
T4 sequence (whole entry): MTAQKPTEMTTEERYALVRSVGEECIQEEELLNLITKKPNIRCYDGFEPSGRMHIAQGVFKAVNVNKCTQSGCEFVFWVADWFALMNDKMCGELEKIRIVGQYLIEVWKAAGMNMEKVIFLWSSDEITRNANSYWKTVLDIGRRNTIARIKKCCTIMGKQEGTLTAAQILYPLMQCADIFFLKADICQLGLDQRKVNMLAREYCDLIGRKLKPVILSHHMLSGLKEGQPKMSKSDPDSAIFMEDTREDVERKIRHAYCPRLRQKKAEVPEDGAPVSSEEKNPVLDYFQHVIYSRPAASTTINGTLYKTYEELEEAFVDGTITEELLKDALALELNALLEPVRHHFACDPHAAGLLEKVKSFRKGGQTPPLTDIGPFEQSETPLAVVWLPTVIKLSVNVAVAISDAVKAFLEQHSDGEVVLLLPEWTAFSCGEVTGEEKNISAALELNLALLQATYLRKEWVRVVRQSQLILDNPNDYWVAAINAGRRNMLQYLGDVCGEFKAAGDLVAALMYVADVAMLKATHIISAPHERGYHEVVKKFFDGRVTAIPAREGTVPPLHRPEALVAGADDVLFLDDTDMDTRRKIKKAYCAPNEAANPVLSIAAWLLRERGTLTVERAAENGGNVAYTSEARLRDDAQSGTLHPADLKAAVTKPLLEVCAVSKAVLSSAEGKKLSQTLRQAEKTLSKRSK
Description: Trypanosoma cruzi tyrosyl tRNA synthetase (TcYRS) _High Tyrosine SOP. Further: in the data most compounds retested in dose-response had high values. The test is classed as functional. To be noted: 30 µM.

The target of test [8] is T4, Tyrosyl-tRNA synthetase, putative (Trypanosoma cruzi (strain CL Brener)). Description: Trypanosoma cruzi tyrosyl tRNA synthetase (TcYRS) SOP. To be noted: 30 µM. The test is classed as functional.
In test [9] the target is Chromo domain-containing protein 1 (Saccharomyces cerevisiae (strain ATCC 204508 / S288c) (Baker's yeast)) (UniProt P32657). Description: ScCHD-1 Enzyme Inhibition Assay. Further: in the data most compounds retested in dose-response had high values. Format: functional. To be noted: 30 µM.

For some of these results: Results with a measured potency or affinity are listed apart.

Sialic acid-binding Ig-like lectin 9 (Homo sapiens), sequence (Q9Y336 whole entry): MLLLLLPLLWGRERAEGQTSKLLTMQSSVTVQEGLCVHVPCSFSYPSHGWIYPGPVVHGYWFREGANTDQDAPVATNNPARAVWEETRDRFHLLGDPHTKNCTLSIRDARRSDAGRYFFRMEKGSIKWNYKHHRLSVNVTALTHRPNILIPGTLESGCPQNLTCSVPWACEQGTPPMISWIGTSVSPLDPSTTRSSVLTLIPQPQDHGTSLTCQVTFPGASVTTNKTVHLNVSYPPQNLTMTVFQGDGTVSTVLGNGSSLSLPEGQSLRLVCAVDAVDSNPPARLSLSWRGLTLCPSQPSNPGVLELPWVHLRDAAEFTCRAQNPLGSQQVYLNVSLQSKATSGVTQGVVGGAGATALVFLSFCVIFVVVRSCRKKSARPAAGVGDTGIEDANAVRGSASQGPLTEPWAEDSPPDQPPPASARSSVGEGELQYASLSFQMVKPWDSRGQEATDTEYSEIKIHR
Protein translocase subunit SecA (Escherichia coli (strain K12)), sequence (P10408 whole entry): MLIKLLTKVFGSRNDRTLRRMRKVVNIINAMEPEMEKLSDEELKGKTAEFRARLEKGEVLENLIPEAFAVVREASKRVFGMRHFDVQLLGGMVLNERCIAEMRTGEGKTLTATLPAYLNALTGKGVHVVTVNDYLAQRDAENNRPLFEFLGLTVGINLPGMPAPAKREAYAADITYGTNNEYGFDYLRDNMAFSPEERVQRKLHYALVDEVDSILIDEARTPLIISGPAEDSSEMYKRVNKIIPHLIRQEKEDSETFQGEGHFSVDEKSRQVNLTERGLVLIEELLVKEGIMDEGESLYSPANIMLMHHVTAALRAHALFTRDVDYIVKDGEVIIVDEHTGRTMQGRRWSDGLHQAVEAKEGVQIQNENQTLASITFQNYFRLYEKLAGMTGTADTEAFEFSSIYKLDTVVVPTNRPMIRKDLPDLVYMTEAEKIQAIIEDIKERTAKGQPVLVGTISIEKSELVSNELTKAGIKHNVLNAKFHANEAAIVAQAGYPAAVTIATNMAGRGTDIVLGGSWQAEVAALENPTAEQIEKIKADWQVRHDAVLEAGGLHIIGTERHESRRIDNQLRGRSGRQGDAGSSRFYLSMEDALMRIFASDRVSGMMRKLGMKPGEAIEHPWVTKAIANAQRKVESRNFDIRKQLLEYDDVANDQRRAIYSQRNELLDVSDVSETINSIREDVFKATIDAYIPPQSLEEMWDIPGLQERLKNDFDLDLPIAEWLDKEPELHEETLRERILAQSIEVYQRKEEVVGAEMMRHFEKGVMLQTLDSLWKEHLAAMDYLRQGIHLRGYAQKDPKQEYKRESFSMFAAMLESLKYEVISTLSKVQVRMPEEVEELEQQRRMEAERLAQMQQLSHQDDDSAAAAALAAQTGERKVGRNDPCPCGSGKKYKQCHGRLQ
Chromo domain-containing protein 1 (Saccharomyces cerevisiae (strain ATCC 204508 / S288c) (Baker's yeast)), sequence (P32657 whole entry, the tested form may be a part): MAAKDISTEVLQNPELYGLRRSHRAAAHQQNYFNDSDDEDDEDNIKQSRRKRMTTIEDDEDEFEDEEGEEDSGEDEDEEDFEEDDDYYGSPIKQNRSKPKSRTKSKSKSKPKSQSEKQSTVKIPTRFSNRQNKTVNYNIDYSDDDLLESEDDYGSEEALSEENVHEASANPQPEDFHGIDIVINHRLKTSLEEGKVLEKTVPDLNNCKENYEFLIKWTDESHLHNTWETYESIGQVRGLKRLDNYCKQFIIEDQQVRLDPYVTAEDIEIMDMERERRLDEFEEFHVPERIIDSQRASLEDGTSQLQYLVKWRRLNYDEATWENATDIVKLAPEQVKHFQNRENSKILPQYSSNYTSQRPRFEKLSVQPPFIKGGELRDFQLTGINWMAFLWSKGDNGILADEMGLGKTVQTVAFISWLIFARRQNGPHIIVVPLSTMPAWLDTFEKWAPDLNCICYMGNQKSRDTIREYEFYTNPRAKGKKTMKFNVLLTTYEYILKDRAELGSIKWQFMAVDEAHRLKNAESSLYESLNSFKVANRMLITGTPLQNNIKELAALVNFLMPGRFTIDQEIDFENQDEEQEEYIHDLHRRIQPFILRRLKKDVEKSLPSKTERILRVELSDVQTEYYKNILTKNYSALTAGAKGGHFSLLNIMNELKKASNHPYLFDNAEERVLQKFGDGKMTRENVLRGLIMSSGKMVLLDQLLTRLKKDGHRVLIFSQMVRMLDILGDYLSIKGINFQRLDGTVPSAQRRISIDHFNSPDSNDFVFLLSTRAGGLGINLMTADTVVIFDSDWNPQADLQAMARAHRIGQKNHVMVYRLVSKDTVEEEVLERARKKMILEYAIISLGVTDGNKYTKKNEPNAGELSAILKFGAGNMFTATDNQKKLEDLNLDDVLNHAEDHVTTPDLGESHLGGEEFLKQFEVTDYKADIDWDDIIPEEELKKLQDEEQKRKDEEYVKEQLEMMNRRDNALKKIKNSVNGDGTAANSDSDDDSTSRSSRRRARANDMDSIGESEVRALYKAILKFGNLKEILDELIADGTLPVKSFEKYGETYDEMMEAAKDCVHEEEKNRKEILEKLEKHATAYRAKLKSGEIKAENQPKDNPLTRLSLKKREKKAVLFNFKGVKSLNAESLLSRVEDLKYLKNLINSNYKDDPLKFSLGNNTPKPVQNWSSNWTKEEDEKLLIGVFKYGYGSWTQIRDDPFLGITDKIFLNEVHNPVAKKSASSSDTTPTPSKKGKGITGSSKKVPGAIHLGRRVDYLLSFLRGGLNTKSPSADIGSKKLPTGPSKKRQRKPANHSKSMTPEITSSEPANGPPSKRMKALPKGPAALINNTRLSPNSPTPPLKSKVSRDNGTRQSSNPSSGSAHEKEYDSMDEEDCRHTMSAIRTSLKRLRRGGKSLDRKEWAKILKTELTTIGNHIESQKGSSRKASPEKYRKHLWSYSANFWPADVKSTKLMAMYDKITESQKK

For the molecule `Cn1nccc1CNC(=O)Nc1cc(C(F)(F)F)c[nH]c1=O`, the Percent Effect in test [1] is -2.37%; in test [2], 7.89%; in [3], -1.77%; in test [4] it was 11.9%; in the test on Trypanosoma cruzi, 2.44%; in test [5] it was 8.43%. Besides, the Percent Effect in test [6] is 4.51%; in the test listed under Homo sapiens it was 0.842%; in [7] it was 6.37%; in test [8], 12.2%; in test [9] it was -9.48%.
Regarding `CC(C)c1ccc(CN2CCC3(CCCN(c4nncs4)C3)C2)cc1` (stereo unspecified), the Percent Effect is -5.12% in [1]; 2.7% in [2]; -2.41% in [3]; 37.5% in test [4]; 9.87% in the test with Trypanosoma cruzi; -1.74% in [5]. Also, the Percent Effect in [6] is 1.97%; in the test filed under Homo sapiens it was -25%; in test [7], 4.3%; in test [8] it was 13.6%; in [9], -4.2%.
Turning to `CN(Cc1nccn1CC(F)(F)F)C(=O)c1ccc(F)c(F)c1`, the Percent Effect is -4.78% in test [1]; 5.26% in test [2]; 7.84% in test [3]; 5.27% in test [4]; -1.46% with Trypanosoma cruzi; 0% in test [5]. In addition, the Percent Effect in [6] stood at 10.4%; in the test listed under Homo sapiens it was 4.07%; in test [7] it was 4.25%; in test [8] it was 13%; in [9], 26.9%.
As for `Cc1cc(=O)[nH]c(CCNC(=O)C(c2ccc(F)cc2)N(C)C)n1` (stereo unspecified), the Percent Effect in test [1] was 6.03%; in test [2] it was 11%; in test [3], -3.97%; in test [4], 1.73%; in the test on Trypanosoma cruzi, -5.75%; in test [5], -14%. Further, the Percent Effect came to 13.3% in test [6]; 26.9% in the test filed under Homo sapiens; 10.4% in test [7]; 11.1% in test [8]; 0.214% in [9].
On to `COCc1nc(C(=O)N2CCCCC2Cn2cccn2)cs1` (stereo unspecified), for which the Percent Effect was -1.64% in [1]; -7.89% in test [2]; -1.7% in [3]; -2.08% in [4]; 6.82% in the test with Trypanosoma cruzi; -3.24% in [5]. Further, the Percent Effect in test [6] was -0.761%; in the test filed under Homo sapiens it was -20.6%; in test [7] it was 0.493%; in test [8], 3.7%; in test [9] it was 3.28%.
As to `CCn1ncnc1C(C)NC(=O)C1CCN(C(C)C)CC1` (stereo unspecified), the Percent Effect in test [1] is -3.72%; in test [2], 5.41%; in test [3] it was -4.36%; in test [4], 22.1%; with Trypanosoma cruzi, 0.0978%; in [5], 2.73%. Further, the Percent Effect in test [6] is 15%; in the test filed under Homo sapiens, -2.01%; in [7], 9.68%; in test [8], 21%; in [9], -5.24%.
Consider `CCNc1cc2c(nn1)CCN(C(=O)CC1CCCCC1)C2`, for which the Percent Effect is -8.49% in test [1]; 12.7% in test [2]; 0.0974% in test [3]; 9.47% in [4]; 1.42% in the test on Trypanosoma cruzi; 3.04% in test [5]. The Percent Effect in test [6] was -0.0819%; in the test listed under Homo sapiens it was -11.3%; in test [7], 16.3%; in test [8], 8.86%; in test [9] it was -8.44%.
`Cc1cc(N(C)C)nc(C2(C)CCCN2C(=O)c2cnccn2)n1` (stereo unspecified): the Percent Effect in test [1] was -2.86%; in test [2], 8%; in test [3] it was 5.28%; in test [4], -5.27%; in the test with Trypanosoma cruzi it was 7.48%; in [5] it was 2.1%. The Percent Effect in test [6] is 11.4%; in the test filed under Homo sapiens it was -1.62%; in test [7], 1.06%; in [8], 8.97%; in [9], -2.81%.
In the case of `COc1ccc(CN2CCn3c(CNS(C)(=O)=O)nnc3C2)cc1`, the Percent Effect was -9.41% in test [1]; 5.41% in [2]; -37.8% in test [3]; -5.71% in test [4]; -16.5% in the test with Trypanosoma cruzi; -3.5% in test [5]. Further, the Percent Effect was 2.77% in test [6]; 14.7% in the test filed under Homo sapiens; 0% in [7]; 5.13% in [8]; 1% in test [9].
For the molecule `Cn1ncc2c(=O)[nH]c(CN3CCCC3Cc3ccccc3)nc21` (stereo unspecified), the Percent Effect was -2.29% in [1]; 15.8% in [2]; -0.517% in test [3]; 3.61% in test [4]; 9.62% in the test with Trypanosoma cruzi; -3.24% in [5]. Moreover, the Percent Effect is 2.28% in test [6]; 9.4% in the test filed under Homo sapiens; 8.37% in test [7]; 18.5% in test [8]; -6.42% in [9].
For `CN(CCCc1ccccc1)Cc1nc2c(cnn2C)c(=O)[nH]1`, the Percent Effect was -1.94% in test [1]; 8.11% in test [2]; -7.46% in test [3]; -2.26% in [4]; -7.26% in the test with Trypanosoma cruzi; 2.4% in test [5]. Further, the Percent Effect in test [6] is 5.95%; in the test filed under Homo sapiens, 18.9%; in test [7] it was 4.43%; in test [8], 13.6%; in test [9], -1.12%.
